Data on five compounds can be found in ChEMBL document CHEMBL3988442, “University of Dundee, Small-Polar-MMV Screening Library” (2021).

The structures appear in SMILES notation. For some assays here: Results with a measured potency or affinity are listed apart.

Holding throughout (set-up): scale not given: direction of the effect not stated beside the values
Test [1] deals with Protein translocase subunit SecA (Escherichia coli (strain K12)) (UniProt P10408). The test can be described thus: Assay to Identify E. coli SecA ATPase Inhibitors. It is filed as functional. The settings on record: 30 µM.
Test [2] deals with T1, Ubiquitin-activating enzyme e1, putative (Leishmania donovani (strain BPK282A1)) (UniProt E9BSI1).
T1 sequence (whole entry): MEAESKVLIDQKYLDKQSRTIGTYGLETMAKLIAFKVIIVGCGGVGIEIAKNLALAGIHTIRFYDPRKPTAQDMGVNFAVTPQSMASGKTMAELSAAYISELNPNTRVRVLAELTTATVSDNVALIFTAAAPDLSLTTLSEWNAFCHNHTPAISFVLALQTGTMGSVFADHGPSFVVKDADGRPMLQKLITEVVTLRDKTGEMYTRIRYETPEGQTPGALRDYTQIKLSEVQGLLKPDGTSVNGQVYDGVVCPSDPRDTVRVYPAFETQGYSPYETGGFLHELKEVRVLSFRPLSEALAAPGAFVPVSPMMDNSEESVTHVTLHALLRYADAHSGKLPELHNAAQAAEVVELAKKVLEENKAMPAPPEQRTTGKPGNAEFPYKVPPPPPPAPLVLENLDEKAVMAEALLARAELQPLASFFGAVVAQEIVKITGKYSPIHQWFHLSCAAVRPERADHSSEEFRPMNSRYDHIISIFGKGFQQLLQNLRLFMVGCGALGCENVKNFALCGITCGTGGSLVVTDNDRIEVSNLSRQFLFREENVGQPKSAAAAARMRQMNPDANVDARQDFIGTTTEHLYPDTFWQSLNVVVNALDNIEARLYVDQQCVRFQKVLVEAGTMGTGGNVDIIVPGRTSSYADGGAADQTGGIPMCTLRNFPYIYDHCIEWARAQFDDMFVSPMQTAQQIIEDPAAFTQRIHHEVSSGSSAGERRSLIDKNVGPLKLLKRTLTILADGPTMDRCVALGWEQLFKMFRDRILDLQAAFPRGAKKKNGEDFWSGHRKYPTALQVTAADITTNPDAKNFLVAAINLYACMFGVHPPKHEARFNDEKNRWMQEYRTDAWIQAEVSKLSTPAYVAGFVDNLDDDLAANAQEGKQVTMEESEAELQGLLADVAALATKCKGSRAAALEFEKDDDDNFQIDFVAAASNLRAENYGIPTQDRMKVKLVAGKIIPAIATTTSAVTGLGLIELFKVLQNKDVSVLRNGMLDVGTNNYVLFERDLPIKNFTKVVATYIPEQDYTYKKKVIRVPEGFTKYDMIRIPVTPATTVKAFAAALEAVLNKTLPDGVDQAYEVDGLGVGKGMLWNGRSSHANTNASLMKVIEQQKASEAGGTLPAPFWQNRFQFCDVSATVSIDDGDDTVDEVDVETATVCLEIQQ
The test can be described thus: Leishmania donovani Ubiquitin Activating Enzyme (LdE1). The settings on record: 30 µM. Type of test: functional.

Test [3] deals with T2, Aspartate--tRNA(Asp/Asn) ligase (Mycobacterium tuberculosis (strain ATCC 25618 / H37Rv)) (UniProt P9WFW3).
T2 sequence (whole entry): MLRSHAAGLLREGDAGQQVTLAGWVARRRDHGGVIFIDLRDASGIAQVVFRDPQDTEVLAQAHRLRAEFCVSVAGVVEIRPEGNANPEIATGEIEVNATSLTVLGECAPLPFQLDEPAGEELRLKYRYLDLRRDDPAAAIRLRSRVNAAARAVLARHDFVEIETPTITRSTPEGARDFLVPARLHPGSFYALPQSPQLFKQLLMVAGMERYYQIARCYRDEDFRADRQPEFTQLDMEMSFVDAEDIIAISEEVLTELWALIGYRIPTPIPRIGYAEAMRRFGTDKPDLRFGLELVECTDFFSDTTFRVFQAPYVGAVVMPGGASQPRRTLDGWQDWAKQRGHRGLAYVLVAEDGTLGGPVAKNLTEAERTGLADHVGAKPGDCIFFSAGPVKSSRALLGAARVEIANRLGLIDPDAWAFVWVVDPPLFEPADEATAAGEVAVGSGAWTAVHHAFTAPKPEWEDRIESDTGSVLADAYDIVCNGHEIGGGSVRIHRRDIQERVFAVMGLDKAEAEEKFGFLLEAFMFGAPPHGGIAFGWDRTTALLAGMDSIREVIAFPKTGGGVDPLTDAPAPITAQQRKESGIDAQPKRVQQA
The experiment in a line: Assay for Asp RNA synthetase-1 from Mycobacterium tuberculosis. The settings on record: 30 µM. Type of test: functional.

Test [4] deals with AMP-activated protein kinase, AMPK (Homo sapiens) (UniProt P54646+O43741+P54619+Q9UGJ0+Q9Y478+Q13131+Q9UGI9). The test can be described thus: AMP-dependent Kinase enzyme assay. An in vitro enzyme assay that detects ADP turnover that is directly proportional to AMPK activity. This uses naive AMPK that is activated during the assay with MK-8722. The settings on record: 30 µM. Type of test: functional.

Test [5] has as its target Sialic acid-binding Ig-like lectin 9 (Homo sapiens) (UniProt Q9Y336). The test can be described thus: Hs-Siglec9 ALPHAscreen SOP 20170721. The settings on record: 10 µM. In general terms: In Alpha technology, singlet oxygen from a donor bead excites a nearby acceptor bead.
Test [6] concerns Trypanosoma cruzi. The experiment in a line: Trypanosoma cruzi phosphomannomutase and mannose-1-phosphate guanylyltransferase assay. It is filed as functional. The settings on record: 10 µM.
Test [7] addresses T3, Arginase-2, mitochondrial (Homo sapiens) (UniProt P78540).
T3 sequence (whole entry): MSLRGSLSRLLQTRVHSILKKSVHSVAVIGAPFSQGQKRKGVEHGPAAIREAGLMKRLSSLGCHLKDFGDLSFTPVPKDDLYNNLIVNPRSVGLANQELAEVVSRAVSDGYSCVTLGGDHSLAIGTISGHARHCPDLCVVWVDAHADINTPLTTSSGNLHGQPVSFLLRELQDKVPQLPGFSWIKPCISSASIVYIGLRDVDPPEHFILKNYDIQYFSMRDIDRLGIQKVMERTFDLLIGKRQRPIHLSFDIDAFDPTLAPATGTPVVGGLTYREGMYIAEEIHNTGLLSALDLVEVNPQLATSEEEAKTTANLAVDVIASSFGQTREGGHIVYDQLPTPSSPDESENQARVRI
The experiment in a line: in vitro enzyme assay to detect the production of urea directly proportional to the activity of Arginase II. Further: in the data most compounds retested in dose-response had high values. It is filed as functional. The settings on record: 33.3 µM.

For test [8], the target named is T4, Proteasome subunit beta (Trypanosoma cruzi) (UniProt O96673).
T4 sequence (whole entry): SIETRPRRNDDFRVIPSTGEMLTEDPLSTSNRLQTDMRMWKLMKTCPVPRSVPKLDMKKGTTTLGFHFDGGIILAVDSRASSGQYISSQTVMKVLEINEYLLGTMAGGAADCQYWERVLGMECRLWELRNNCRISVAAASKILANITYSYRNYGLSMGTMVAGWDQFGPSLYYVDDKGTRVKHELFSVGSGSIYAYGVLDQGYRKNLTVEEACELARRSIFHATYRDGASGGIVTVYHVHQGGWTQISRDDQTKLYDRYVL
The experiment in a line: Trypanosoma cruzi proteasome chymotrypsin-like activity (TcProtChymo) assay. Further: in the data most compounds retested in dose-response had high values. The settings on record: 9.37 µM. Type of test: functional.

For test [9], the species on record is Homo sapiens. The test can be described thus: To identify inhibition of the IFN signalling (Jak-Stat) pathway via expression of an eGFP reporter gene under the control of an IFN-stimulated response element (ISRE) containing MxA promoter. The settings on record: 30 µM. It is filed as functional. (A reporter such as luciferase makes a cellular process visible.)

Test [10] addresses Shiga toxin 2 (Escherichia coli O157:H7) (UniProt P09385+P09386). The experiment in a line: E. coli 0.157:H7 Shiga Toxin SOP - stx2 screening assay. It is filed as functional. The settings on record: 30 µM.
The target of test [11] is T5, Tyrosyl-tRNA synthetase, putative (Trypanosoma cruzi (strain CL Brener)) (UniProt Q4DSP6).
T5 sequence (whole entry): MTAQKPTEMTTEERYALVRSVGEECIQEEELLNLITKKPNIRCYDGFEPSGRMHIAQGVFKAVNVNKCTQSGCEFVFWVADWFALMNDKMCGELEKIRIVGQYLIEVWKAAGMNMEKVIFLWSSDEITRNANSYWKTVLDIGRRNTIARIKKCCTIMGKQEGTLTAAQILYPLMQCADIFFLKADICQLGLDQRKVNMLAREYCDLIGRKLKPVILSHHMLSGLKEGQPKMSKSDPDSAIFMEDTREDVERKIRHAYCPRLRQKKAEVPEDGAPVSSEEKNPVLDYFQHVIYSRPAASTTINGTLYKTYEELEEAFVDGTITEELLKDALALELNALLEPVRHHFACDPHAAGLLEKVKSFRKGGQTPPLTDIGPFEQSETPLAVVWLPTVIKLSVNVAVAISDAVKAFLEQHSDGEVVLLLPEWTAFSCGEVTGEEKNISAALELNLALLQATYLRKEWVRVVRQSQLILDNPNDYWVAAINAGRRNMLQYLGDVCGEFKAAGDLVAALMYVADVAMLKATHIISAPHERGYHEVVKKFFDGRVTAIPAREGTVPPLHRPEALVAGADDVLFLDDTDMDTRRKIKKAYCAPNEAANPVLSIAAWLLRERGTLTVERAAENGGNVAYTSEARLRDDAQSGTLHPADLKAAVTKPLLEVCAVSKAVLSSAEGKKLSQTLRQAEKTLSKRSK
The test can be described thus: Trypanosoma cruzi tyrosyl tRNA synthetase (TcYRS) _High Tyrosine SOP. Further: in the data most compounds retested in dose-response had high values. It is filed as functional. The settings on record: 30 µM.

Test [12] has as its target T5, Tyrosyl-tRNA synthetase, putative (Trypanosoma cruzi (strain CL Brener)). The experiment in a line: Trypanosoma cruzi tyrosyl tRNA synthetase (TcYRS) SOP. It is filed as functional. The settings on record: 30 µM.
Test [13] concerns the target Chromo domain-containing protein 1 (Saccharomyces cerevisiae (strain ATCC 204508 / S288c) (Baker's yeast)) (UniProt P32657). The experiment in a line: ScCHD-1 Enzyme Inhibition Assay. Further: in the data most compounds retested in dose-response had high values. Type of test: functional. The settings on record: 30 µM.

Protein translocase subunit SecA (Escherichia coli (strain K12)), sequence (P10408 whole entry): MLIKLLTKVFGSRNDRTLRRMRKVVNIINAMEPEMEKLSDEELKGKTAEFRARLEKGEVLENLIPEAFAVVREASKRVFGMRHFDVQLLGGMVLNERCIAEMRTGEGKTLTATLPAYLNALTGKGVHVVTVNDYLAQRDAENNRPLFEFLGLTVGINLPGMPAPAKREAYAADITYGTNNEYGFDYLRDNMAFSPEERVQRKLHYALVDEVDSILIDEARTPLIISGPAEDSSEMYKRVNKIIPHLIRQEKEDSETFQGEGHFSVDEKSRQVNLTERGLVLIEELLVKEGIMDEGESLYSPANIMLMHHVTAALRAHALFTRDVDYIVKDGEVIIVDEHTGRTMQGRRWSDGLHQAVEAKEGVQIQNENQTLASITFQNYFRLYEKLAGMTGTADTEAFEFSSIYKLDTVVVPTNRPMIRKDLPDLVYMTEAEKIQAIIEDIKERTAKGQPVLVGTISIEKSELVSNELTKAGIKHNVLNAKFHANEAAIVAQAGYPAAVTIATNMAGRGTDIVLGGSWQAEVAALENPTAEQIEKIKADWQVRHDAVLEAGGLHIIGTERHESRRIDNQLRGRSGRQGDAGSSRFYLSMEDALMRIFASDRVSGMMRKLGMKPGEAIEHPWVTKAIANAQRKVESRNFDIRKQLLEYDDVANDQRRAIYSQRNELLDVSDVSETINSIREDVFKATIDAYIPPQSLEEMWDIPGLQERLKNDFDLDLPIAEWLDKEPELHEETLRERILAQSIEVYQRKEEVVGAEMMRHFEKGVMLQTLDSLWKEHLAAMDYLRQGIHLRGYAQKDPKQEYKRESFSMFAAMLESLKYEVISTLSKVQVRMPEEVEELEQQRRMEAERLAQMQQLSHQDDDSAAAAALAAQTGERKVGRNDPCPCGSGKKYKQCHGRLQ
Sialic acid-binding Ig-like lectin 9 (Homo sapiens), sequence (Q9Y336 whole entry): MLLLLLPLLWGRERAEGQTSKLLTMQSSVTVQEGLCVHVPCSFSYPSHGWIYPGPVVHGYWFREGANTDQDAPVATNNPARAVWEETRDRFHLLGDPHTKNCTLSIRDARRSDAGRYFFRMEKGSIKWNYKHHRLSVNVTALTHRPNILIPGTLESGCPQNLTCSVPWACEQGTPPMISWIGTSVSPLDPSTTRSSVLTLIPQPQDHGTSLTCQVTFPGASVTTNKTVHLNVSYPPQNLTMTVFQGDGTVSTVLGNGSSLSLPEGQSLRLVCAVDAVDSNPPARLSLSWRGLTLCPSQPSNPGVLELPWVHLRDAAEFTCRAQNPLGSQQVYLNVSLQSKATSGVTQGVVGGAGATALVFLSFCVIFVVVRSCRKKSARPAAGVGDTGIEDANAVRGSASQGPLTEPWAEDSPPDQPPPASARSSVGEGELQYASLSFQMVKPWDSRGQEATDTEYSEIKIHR
Chromo domain-containing protein 1 (Saccharomyces cerevisiae (strain ATCC 204508 / S288c) (Baker's yeast)), sequence (P32657 whole entry, the tested form may be a part): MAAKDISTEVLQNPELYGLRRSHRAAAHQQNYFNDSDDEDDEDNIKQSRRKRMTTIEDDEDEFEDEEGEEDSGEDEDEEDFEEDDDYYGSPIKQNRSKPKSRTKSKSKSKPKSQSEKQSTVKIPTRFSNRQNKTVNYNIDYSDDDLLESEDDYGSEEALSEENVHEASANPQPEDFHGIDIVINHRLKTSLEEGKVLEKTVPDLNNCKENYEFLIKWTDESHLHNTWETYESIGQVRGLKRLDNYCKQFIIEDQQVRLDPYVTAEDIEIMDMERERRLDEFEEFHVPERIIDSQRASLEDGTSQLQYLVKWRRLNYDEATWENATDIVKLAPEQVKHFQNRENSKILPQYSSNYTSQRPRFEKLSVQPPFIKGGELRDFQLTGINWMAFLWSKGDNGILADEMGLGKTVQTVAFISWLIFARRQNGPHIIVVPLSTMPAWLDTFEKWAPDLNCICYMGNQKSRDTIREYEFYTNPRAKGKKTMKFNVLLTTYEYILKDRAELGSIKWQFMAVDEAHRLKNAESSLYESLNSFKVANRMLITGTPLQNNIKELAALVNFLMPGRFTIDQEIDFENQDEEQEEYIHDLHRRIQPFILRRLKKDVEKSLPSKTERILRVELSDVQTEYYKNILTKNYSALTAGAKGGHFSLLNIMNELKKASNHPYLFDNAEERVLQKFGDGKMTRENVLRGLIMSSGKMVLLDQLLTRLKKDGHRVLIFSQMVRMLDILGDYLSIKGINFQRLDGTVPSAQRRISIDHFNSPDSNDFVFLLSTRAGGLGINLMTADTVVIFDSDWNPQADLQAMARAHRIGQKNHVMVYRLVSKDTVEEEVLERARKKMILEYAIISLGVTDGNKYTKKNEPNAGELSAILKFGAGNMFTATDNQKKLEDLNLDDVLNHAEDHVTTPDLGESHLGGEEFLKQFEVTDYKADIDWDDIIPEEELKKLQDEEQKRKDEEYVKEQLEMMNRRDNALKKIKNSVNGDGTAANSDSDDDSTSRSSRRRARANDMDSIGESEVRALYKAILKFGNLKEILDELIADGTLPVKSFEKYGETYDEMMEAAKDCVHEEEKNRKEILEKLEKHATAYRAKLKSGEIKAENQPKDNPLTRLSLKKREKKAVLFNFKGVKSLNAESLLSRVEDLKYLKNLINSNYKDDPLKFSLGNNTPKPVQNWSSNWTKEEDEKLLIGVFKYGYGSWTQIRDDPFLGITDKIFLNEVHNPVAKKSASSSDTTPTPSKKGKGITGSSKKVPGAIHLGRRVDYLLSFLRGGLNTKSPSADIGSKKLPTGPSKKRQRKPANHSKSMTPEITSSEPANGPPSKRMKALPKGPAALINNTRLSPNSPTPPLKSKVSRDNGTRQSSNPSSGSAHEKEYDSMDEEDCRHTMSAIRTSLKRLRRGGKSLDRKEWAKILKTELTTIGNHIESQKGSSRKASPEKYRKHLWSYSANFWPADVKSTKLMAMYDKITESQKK

As to `c1ccc(OC[C@H]2CCC[C@]23CN(Cc2nccs2)CCO3)nc1`, the Percent Effect in test [1] was 1.87%; in test [2] it was 0%; in [3], -0.162%; in test [4], -19.9%; in test [5], 5.02%; in test [6], -2.36%. Moreover, the Percent Effect in [7] was -15.2%; in test [8] it was 3.08%; in test [9] it was 34.4%; in [10], -11.8%; in test [11], 1.06%; in test [12] it was 3.85%. Moreover, the Percent Effect in test [13] came to 3.38%.
On to `Cc1cccc(CN2C[C@H](NS(C)(=O)=O)[C@@H]3OCCC[C@@H]32)n1`, for which the Percent Effect was -0.629% in test [1]; -5.33% in [2]; -2.65% in test [3]; 9.72% in test [4]; 5.95% in test [5]; -4.83% in [6]. In addition, the Percent Effect in test [7] is -50%; in test [8], 0.513%; in [9], 3.24%; in test [10], -15.5%; in [11] it was 1.04%; in test [12], -5%. Further, the Percent Effect in test [13] was -2.83%.
Take `CO[C@@H]1CC[C@H]2[C@H]1OCCN2CC1CCOCC1`: the Percent Effect in test [1] is -7.48%; in test [2], 13.5%; in [3], -1.82%; in test [4], -2.63%; in test [5], 10.8%; in [6] it was 3.91%. Moreover, the Percent Effect in [7] was 3.33%; in test [8] it was 8.88%; in test [9], 1.72%; in test [10] it was 9.96%; in [11], 4.95%; in [12] it was 13.4%. For the same compound, the Percent Effect in test [13] is -4.03%.
As for `O=C(Cc1ccccc1)N1CCN(Cc2noc(C3CC3)n2)CC1`, the Percent Effect in [1] is -1.81%; in test [2], 11.4%; in test [3], -2.26%; in test [4], 0.817%; in test [5], 1.57%; in [6], -4.62%. In addition, the Percent Effect was -3.23% in test [7]; 12.9% in [8]; -5.12% in test [9]; 0.476% in test [10]; 7.29% in test [11]; 15.2% in [12]. Further, the Percent Effect in test [13] is -22.4%.
For the compound `Cn1ccnc1CN1CCC2(CC(=O)N(c3cncnc3)C2)C1` (stereo not given), the Percent Effect was -1.68% in test [1]; 2.7% in [2]; -3.41% in [3]; 10% in test [4]; 1.79% in [5]; -2.64% in test [6]. For the same compound, the Percent Effect in test [7] was determined as 2.23%; in test [8], 21.2%; in [9] it was 2.89%; in test [10] it was 0.165%; in [11], 2.16%; in test [12], 12.8%. Further, in [13], the Percent Effect amounted to 1.86%.
